According to PubChem BioAssay:

Each compound was assayed against Torsin-1A (Homo sapiens) (UniProt O14656) (assay: torsin A mutant lysate binding on microarrays – cell lysate, small-molecule microarray, COS7 lysate, 635/667 nm fluorescence, primary screen (AID 1150;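 note: score pools 667 nm emission and signal to noise measuring lysate protein binding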)). Conditions: COS7 hTOR1A mutant lysate, 635 nm fluorescence, higher = more signal.
Torsin-1A (Homo sapiens), sequence (O14656 whole entry, looked up): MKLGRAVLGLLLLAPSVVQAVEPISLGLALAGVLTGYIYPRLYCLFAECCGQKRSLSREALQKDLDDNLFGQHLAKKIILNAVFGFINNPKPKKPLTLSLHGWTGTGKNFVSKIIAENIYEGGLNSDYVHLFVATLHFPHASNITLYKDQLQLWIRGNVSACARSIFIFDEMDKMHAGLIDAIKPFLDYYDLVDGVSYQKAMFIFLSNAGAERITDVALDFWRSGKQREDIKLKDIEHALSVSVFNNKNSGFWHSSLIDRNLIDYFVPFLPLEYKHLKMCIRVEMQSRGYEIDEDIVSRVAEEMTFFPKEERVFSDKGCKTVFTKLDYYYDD

First: COCCOC(=O)N1C(=O)[C@@]2(c3ccccc31)[C@H](c1ccc(OCCO)cc1)N1[C@H](c3ccccc3)[C@H](c3ccccc3)OC(=O)[C@H]1[C@@H]2C(=O)N1CCc2cc(OC)c(OC)cc2C1
Second: COCCOC(=O)N1C(=O)[C@@]2(c3ccccc31)[C@H](C(=O)N1CCCCCCC1)[C@H]1C(=O)O[C@H](c3ccccc3)[C@H](c3ccccc3)N1[C@@H]2c1ccc(OCCO)cc1
The composite z-score of the first is lower: 0.153 for the first, 3.39 for the second.

Compared with `O=C(CS)NCCCCCNC(=O)[C@H]1C[C@H]2C(=O)NCC(=O)N2[C@H]1c1cccc(OCCO)c1`, `O=C(CS)NCCCCCNC(=O)[C@@H]1C[C@@H]2C(=O)NCC(=O)N2[C@@H]1c1cccc(OCCO)c1` is lower in composite z-score: -0.0418 for the first, -0.0657 for the second.

Compared with `CCCC[C@@H]1C[C@H]1[C@@H](NC(=O)c1cccnc1)c1ccc(Cl)cc1`, `CCCCCCCCCCC(O)C1C=CC2C(=O)NC(=O)C2N1Nc1ccc(Cl)cc1Cl` (stereo unspecified) is higher in composite z-score: -0.419 for the first, 0.0193 for the second.

Going from `O=C1O[C@H](c2ccccc2)[C@H](c2ccccc2)N2[C@H]1[C@@H](C(=O)N1CCN(c3ncccn3)CC1)[C@]1(C(=O)Nc3ccc(C#CC4=CCCCC4)cc31)[C@H]2c1ccccc1OCCO` to `COC(=O)C(CC#Cc1ccc2c(c1)[C@]1(C(=O)N2)[C@H](c2ccc(O)cc2)N2[C@H](c3ccccc3)[C@H](c3ccccc3)OC(=O)[C@H]2[C@@H]1C(=O)N1CCN(c2ncccn2)CC1)C(=O)OC`, the composite z-score rises from 0.0096 to 0.338.

First: CCCCC(O)C1C=CC2C(=O)N(C)C(=O)C2N1N1CCCCC1 (stereo unspecified)
Second: CC=CC(O)C1C=CC2C(=O)N(C)C(=O)C2N1N(c1ccccc1)c1ccccc1 (stereo unspecified)
The composite z-score of the first is lower: 0.845 for the first, 1.3 for the second.

Compared with `O=C1OCCC=C[C@H]2OC34C=CCN(c5ccc(Cl)cc5)C(=O)[C@H]3N(CCCO)C(=O)[C@@H]4C12` (stereo partly specified), `O=C1OCC=C[C@H]2OC34C=CCN(Cn5nnc6ccccc65)C(=O)[C@H]3N(CCCCCO)C(=O)[C@@H]4[C@@H]12` (stereo partly specified) is higher in composite z-score: -1.56 for the first, -1.08 for the second.

Going from `CO[C@H]1O[C@H](CO)[C@@H](OC(=O)Nc2cccc(F)c2)[C@H](OC(=O)Nc2ccccc2)[C@H]1OC(=O)Nc1ccccc1` to `CO[C@H]1O[C@H](CO)[C@@H](OC(=O)Nc2ccccc2)[C@@H]2OC(=O)[C@@H](Cc3ccc4ccccc4c3)C/C=C/C[C@H](Cc3ccc4ccccc4c3)C(=O)O[C@@H]12`, the composite z-score rises from 0.616 to 1.87.

Compared with `C#CCOc1ccc(C[C@@H](C(=O)OC)N(CC#C)[C@@H](/C=C/C2CC2)[C@H](O)Cc2ccccc2)cc1`, `C[N+](C)(C)CCCCCCNC(=O)[C@H]1C[C@H]2C(=O)N[C@@H](Cc3ccccc3)C(=O)N2[C@H]1c1cccc(OCCO)c1` is higher in composite z-score: -0.489 for the first, 1.24 for the second.

Going from `CCCCCCc1nc(-c2ccc(-c3ccc(Cl)c(Cl)c3)o2)c(C)c2c1[Si](C(C)C)(C(C)C)OC2` to `COc1ccc(C(=O)Nc2cccc(CN3C(=O)[C@]4(O[C@H](CCn5cc(CCO)nn5)[C@@H]([Si](C)(C)c5ccc(OC)cc5)[C@@H]4C)c4ccccc43)c2)cc1`, the composite z-score rises from 0.0515 to 0.359.

Compared with `COc1ccc([Si](C)(C)[C@H]2[C@H](CCO)O[C@@]3(C(=O)N(Cc4ccccc4)c4ccc(N5CCCCC5=O)cc43)[C@@H]2C)cc1`, `COC(=O)[C@@]1(Cc2ccccc2)[C@H]2c3cc(C(=O)N4CCCC4)n(Cc4ccc(O)c(OC)c4)c3C[C@H]2CN1C(=O)c1ccccc1` is lower in composite z-score: 1.67 for the first, 0.0381 for the second.

Compared with `COCCCNC(=O)[C@@]1(Sc2ccc(C)cc2)CC(=O)N(Cc2ccccc2Cl)[C@@H]1c1ccc(CO)cc1`, `CCOC(=O)C1=CC[C@@H](c2ccc(C(F)(F)F)cc2)N(S(=O)(=O)c2ccc(C)cc2)[C@H]1c1ccccc1` is higher in composite z-score: 0.582 for the first, 0.658 for the second.

Going from `[N-]=[N+]=Nc1ccccc1C[C@]1(C(=O)N2CCCCC2)COC(c2ccc(OCCCO)cc2)=N1` to `CC(C)(C)OC(=O)CC[C@]1(C(=O)NCCN2CCOCC2)COC(c2ccc(OCCCO)cc2)=N1`, the composite z-score rises from 0.742 to 1.37.

First: C=C(C(=O)CC[C@H](OC(C)=O)c1ccccc1OCCO)C(C)C
Second: C=CCC(OC(C)=O)[C@@H]1[C@@H](N(Cc2ccc(-c3ccccc3)cc2)C(=O)Cc2ccc(F)cc2)c2cc(OCCCO)ccc2N1C(=O)c1ccc2ccccc2c1 (stereo partly specified)
The composite z-score of the first is lower: -0.752 for the first, -0.0056 for the second.

Going from `COCCOC(=O)N1C(=O)[C@@]2(c3cc(C#CCCO)ccc31)[C@H](c1ccc(OCCO)cc1)N1[C@H](c3ccccc3)[C@H](c3ccccc3)OC(=O)[C@H]1[C@@H]2C(N)=O` to `O=C1O[C@@H](c2ccccc2)[C@@H](c2ccccc2)N2[C@@H](c3ccc(OCCO)cc3)[C@]3(C(=O)Nc4ccc(C#CCCO)cc43)[C@@H](C(=O)NC[C@H](O)c3ccccc3)[C@H]12`, the composite z-score rises from 0.569 to 0.652.

Compared with `C=CCC(OC(C)=O)[C@@H]1[C@@H](N(Cc2ccc(-c3cccc(C(F)(F)F)c3)o2)C(=O)Cc2ccc(OC)cc2)c2cc(OCCCO)ccc2N1C(=O)c1ccc2ccccc2c1` (stereo partly specified), `CCOC(=O)C[C@H]1[C@H](OC(=O)c2ccc(C(=O)c3ccccc3)cc2)[C@@H](NC(=O)Cc2ccc(OC)cc2)c2cc(OCCCO)ccc2N1C(=O)c1ccc2ccccc2n1` is higher in composite z-score: 0.168 for the first, 0.561 for the second.

Compared with `CC[C@@H]1C=C(C(=O)O)[C@H](c2cccc3ccccc23)N1S(=O)(=O)c1ccc(C)cc1`, `CC[C@@H]1C=C(C(=O)O)[C@H](c2ccc(C)cc2)N1S(=O)(=O)c1ccc(C)cc1` is lower in composite z-score: 0.331 for the first, 0.247 for the second.

Compared with `COc1ccc(CCNC(=O)[C@@]2(c3ccc([N+](=O)[O-])cc3)CC(=O)N(CC34CC5CC(CC(C5)C3)C4)[C@@H]2c2ccc(CO)cc2I)cc1`, `O=C1O[C@@H](c2ccccc2)[C@@H](c2ccccc2)N2[C@@H](c3ccccc3OCCO)[C@]3(C(=O)Nc4ccccc43)[C@@H](C(=O)O)[C@H]12` is higher in composite z-score: 1.05 for the first, 1.14 for the second.

First: COc1ccc([C@H]2OC[C@@H]3CCC(=O)N32)cc1
Second: CCOc1cc(C(O)C2C=CC3C(=O)N(c4ccccc4)C(=O)C3N2Nc2ccc(C(C)C)cc2)ccc1O (stereo unspecified)
The composite z-score of the first is lower: 0.214 for the first, 0.57 for the second.
